The full ranking holds about 16,000 sequences; the median of “rpm ratio (pull-down/input)” is about 0.94, and the highest 2% start at about 1.7. What follows is part of a selection rich in the highest values, with near analogues and random picks from the rest.

The assay concerns the target T1, MBP-FoxP1dN (Mus musculus, UniProt P58462 326-579).
T1 sequence: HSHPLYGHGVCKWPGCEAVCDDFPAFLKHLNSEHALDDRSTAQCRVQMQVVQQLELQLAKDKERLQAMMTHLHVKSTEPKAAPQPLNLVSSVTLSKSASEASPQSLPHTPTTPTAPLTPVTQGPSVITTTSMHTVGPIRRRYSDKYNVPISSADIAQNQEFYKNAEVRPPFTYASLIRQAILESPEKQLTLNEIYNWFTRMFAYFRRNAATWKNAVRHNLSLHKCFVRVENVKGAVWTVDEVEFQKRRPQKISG
The assay can be described thus: PD-seq (MBP pull-down with sequencing); 20 mM Tris-HCl pH 7.5, 100 mM NaCl, 1.5 mM MgCl2, 0.4 uM protein, 0.1 uM dsDNA library, 30 min, room temperature, amylose pull-down; high values mean tight binding. The note with it: protein: recombinant; tags: His6-MBP; chain copies: 2; dsDNA, one strand shown. An outline of the steps: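 A fragment of mouse FoxP3 or FoxP1 without its N-terminus, carrying a His6-MBP tag and produced in E. coli, was combined at 0.4 µM with a 0.1 µM degenerate double-stranded DNA library filled in with Klenow. The mixture sat for 30 min at room temperature in Tris pH 7.5 buffer containing NaCl and MgCl2. Protein–DNA complexes were captured on amylose resin, washed three times, and the DNA was freed with proteinase K, barcoded by PCR and sequenced on Illumina. Binding is expressed as reads-per-million enrichment of pull-down over input, with replicates pooled.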
In the case of “GATGATTGTTCTCCCAGCTGATGAATTCCTCAGATCGAGTAAACAAATTTTCCTAATCTTTCTGTTCAAGCGCCATCTAC”, the binding signal is 0.761 RPM ratio (pull-down/input). For the sequence “GATGATTGTTCTCCCAGCTGATGAATTTATTGTATCGAGTAAACAAATTTTCCTAATCTTTCTGTTCAAGCGCCATCTAC”, the binding signal was 1.6 RPM ratio (pull-down/input).

Take “GATGATTGTTCTCCCAGCTGATGAATTTTTTACATCGAGTAAACAAATTTTCCTAATCTTTCTGTTCAAGCGCCATCTAC”: the binding signal is 0.953 RPM ratio (pull-down/input). In the case of “GATGATTGTTCTCCCAGCTGATGAATTAGGTGATTCGAGTAAACAAATTTTCCTAATCTTTCTGTTCAAGCGCCATCTAC”, the binding signal was 1.06 RPM ratio (pull-down/input). On to “GATGATTGTTCTCCCAGCTGATGAATTGATCTTCTCGAGTAAACAAATTTTCCTAATCTTTCTGTTCAAGCGCCATCTAC”, for which the binding signal was 0.956 RPM ratio (pull-down/input).

On to “GATGATTGTTCTCCCAGCTGATGAATTTTGATGGTCGAGTAAACAAATTTTCCTAATCTTTCTGTTCAAGCGCCATCTAC”, for which the binding signal is 1.04 RPM ratio (pull-down/input).

Regarding “GATGATTGTTCTCCCAGCTGATGAATTATATATATCGAGTAAACAAATTTTCCTAATCTTTCTGTTCAAGCGCCATCTAC”, the binding signal was 1.16 RPM ratio (pull-down/input).

For the sequence “GATGATTGTTCTCCCAGCTGATGAATTCGCGCAGTCGAGTAAACAAATTTTCCTAATCTTTCTGTTCAAGCGCCATCTAC”, the binding signal was 0.818 RPM ratio (pull-down/input). Consider “GATGATTGTTCTCCCAGCTGATGAATTTTGAATATCGAGTAAACAAATTTTCCTAATCTTTCTGTTCAAGCGCCATCTAC”, for which the binding signal was 1.07 RPM ratio (pull-down/input). For “GATGATTGTTCTCCCAGCTGATGAATTTATTATTTCGAGTAAACAAATTTTCCTAATCTTTCTGTTCAAGCGCCATCTAC”, the binding signal was 1.6 RPM ratio (pull-down/input). The value for “GATGATTGTTCTCCCAGCTGATGAATTTATATTGTCGAGTAAACAAATTTTCCTAATCTTTCTGTTCAAGCGCCATCTAC” was 2.36 RPM ratio (pull-down/input); that for “GATGATTGTTCTCCCAGCTGATGAATTTACCCCGTCGAGTAAACAAATTTTCCTAATCTTTCTGTTCAAGCGCCATCTAC” was 1.07 RPM ratio (pull-down/input); that for “GATGATTGTTCTCCCAGCTGATGAATTTTACGTATCGAGTAAACAAATTTTCCTAATCTTTCTGTTCAAGCGCCATCTAC” was 0.962 RPM ratio (pull-down/input). On to “GATGATTGTTCTCCCAGCTGATGAATTTTTTGTCTCGAGTAAACAAATTTTCCTAATCTTTCTGTTCAAGCGCCATCTAC”, for which the binding signal is 0.905 RPM ratio (pull-down/input). Consider “GATGATTGTTCTCCCAGCTGATGAATTTCCGTCGTCGAGTAAACAAATTTTCCTAATCTTTCTGTTCAAGCGCCATCTAC”, for which the binding signal is 0.841 RPM ratio (pull-down/input). On to “GATGATTGTTCTCCCAGCTGATGAATTTGTCTATTCGAGTAAACAAATTTTCCTAATCTTTCTGTTCAAGCGCCATCTAC”, for which the binding signal is 1.28 RPM ratio (pull-down/input).

As to “GATGATTGTTCTCCCAGCTGATGAATTTGGGATGTCGAGTAAACAAATTTTCCTAATCTTTCTGTTCAAGCGCCATCTAC”, the binding signal was 0.922 RPM ratio (pull-down/input). Turning to “GATGATTGTTCTCCCAGCTGATGAATTGTGTGTATCGAGTAAACAAATTTTCCTAATCTTTCTGTTCAAGCGCCATCTAC”, the binding signal was 1.92 RPM ratio (pull-down/input). “GATGATTGTTCTCCCAGCTGATGAATTACAAATATCGAGTAAACAAATTTTCCTAATCTTTCTGTTCAAGCGCCATCTAC”: the binding signal is 2.21 RPM ratio (pull-down/input). In the case of “GATGATTGTTCTCCCAGCTGATGAATTGCTGAGATCGAGTAAACAAATTTTCCTAATCTTTCTGTTCAAGCGCCATCTAC”, the binding signal is 0.969 RPM ratio (pull-down/input). Consider “GATGATTGTTCTCCCAGCTGATGAATTCGCCGATTCGAGTAAACAAATTTTCCTAATCTTTCTGTTCAAGCGCCATCTAC”, for which the binding signal was 0.86 RPM ratio (pull-down/input). Under “GATGATTGTTCTCCCAGCTGATGAATTTGTACTATCGAGTAAACAAATTTTCCTAATCTTTCTGTTCAAGCGCCATCTAC” stands 1.22 RPM ratio (pull-down/input); under “GATGATTGTTCTCCCAGCTGATGAATTGTATTGTTCGAGTAAACAAATTTTCCTAATCTTTCTGTTCAAGCGCCATCTAC”, 2.26 RPM ratio (pull-down/input). Under “GATGATTGTTCTCCCAGCTGATGAATTATGTTCATCGAGTAAACAAATTTTCCTAATCTTTCTGTTCAAGCGCCATCTAC” stands 1.04 RPM ratio (pull-down/input).

With “GATGATTGTTCTCCCAGCTGATGAATTATTGATGTCGAGTAAACAAATTTTCCTAATCTTTCTGTTCAAGCGCCATCTAC”, the binding signal was 1.85 RPM ratio (pull-down/input). As for “GATGATTGTTCTCCCAGCTGATGAATTTACCATCTCGAGTAAACAAATTTTCCTAATCTTTCTGTTCAAGCGCCATCTAC”, the binding signal is 1.19 RPM ratio (pull-down/input). Under “GATGATTGTTCTCCCAGCTGATGAATTGACGTAATCGAGTAAACAAATTTTCCTAATCTTTCTGTTCAAGCGCCATCTAC” stands 1.75 RPM ratio (pull-down/input). The value for “GATGATTGTTCTCCCAGCTGATGAATTTGCTCCCTCGAGTAAACAAATTTTCCTAATCTTTCTGTTCAAGCGCCATCTAC” was 0.995 RPM ratio (pull-down/input). As to “GATGATTGTTCTCCCAGCTGATGAATTATTTGTCTCGAGTAAACAAATTTTCCTAATCTTTCTGTTCAAGCGCCATCTAC”, the binding signal is 1.66 RPM ratio (pull-down/input). In the case of “GATGATTGTTCTCCCAGCTGATGAATTTATGATATCGAGTAAACAAATTTTCCTAATCTTTCTGTTCAAGCGCCATCTAC”, the binding signal was 1.33 RPM ratio (pull-down/input). On to “GATGATTGTTCTCCCAGCTGATGAATTGTTGACCTCGAGTAAACAAATTTTCCTAATCTTTCTGTTCAAGCGCCATCTAC”, for which the binding signal is 1.88 RPM ratio (pull-down/input).

On to “GATGATTGTTCTCCCAGCTGATGAATTGTCGCTGTCGAGTAAACAAATTTTCCTAATCTTTCTGTTCAAGCGCCATCTAC”, for which the binding signal was 1.02 RPM ratio (pull-down/input). The value for “GATGATTGTTCTCCCAGCTGATGAATTATTACTGTCGAGTAAACAAATTTTCCTAATCTTTCTGTTCAAGCGCCATCTAC” was 1.17 RPM ratio (pull-down/input). Turning to “GATGATTGTTCTCCCAGCTGATGAATTGAATTTATCGAGTAAACAAATTTTCCTAATCTTTCTGTTCAAGCGCCATCTAC”, the binding signal is 1.05 RPM ratio (pull-down/input). Take “GATGATTGTTCTCCCAGCTGATGAATTTGTTCTTTCGAGTAAACAAATTTTCCTAATCTTTCTGTTCAAGCGCCATCTAC”: the binding signal is 1.3 RPM ratio (pull-down/input). Under “GATGATTGTTCTCCCAGCTGATGAATTACATGGTTCGAGTAAACAAATTTTCCTAATCTTTCTGTTCAAGCGCCATCTAC” stands 1.12 RPM ratio (pull-down/input).

Regarding “GATGATTGTTCTCCCAGCTGATGAATTGTCGTTGTCGAGTAAACAAATTTTCCTAATCTTTCTGTTCAAGCGCCATCTAC”, the binding signal is 1.38 RPM ratio (pull-down/input).

For the sequence “GATGATTGTTCTCCCAGCTGATGAATTTACAAAATCGAGTAAACAAATTTTCCTAATCTTTCTGTTCAAGCGCCATCTAC”, the binding signal is 1.74 RPM ratio (pull-down/input). As to “GATGATTGTTCTCCCAGCTGATGAATTTCGGTTCTCGAGTAAACAAATTTTCCTAATCTTTCTGTTCAAGCGCCATCTAC”, the binding signal is 0.825 RPM ratio (pull-down/input).

Regarding “GATGATTGTTCTCCCAGCTGATGAATTTCTAATCTCGAGTAAACAAATTTTCCTAATCTTTCTGTTCAAGCGCCATCTAC”, the binding signal was 0.82 RPM ratio (pull-down/input).

The values above are taken from article PMC12820563, “FoxP3 forms a head-to-head dimer in vivo and stabilizes its multimerization on adjacent microsatellites”.
